Laboratory results as given in the supplement of paper PMC12494721.
Counter-ions that a name gives are not always drawn.

Experiments:
Settings in all cases: incubation time: 27 h, anaerobic, 37 °C;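 for the amine columns active = adjusted P below 0.05 in both replicates with a change the same way and a mean fold change under 0.8 or over 1.25; inactive = the rest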
[1] = system: Clostridium sporogenes DSM 1664; test: growth (OD595) fold change vs plate DMSO controls (fold change (ratio)); higher = more growth
Method in brief: (§1)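 The 96-well mGAM cultures had been kept anaerobic for 27 h at 37 °C before being shaken and read at 595 nm. Blank subtraction, compound background correction with 20 µM compound solutions in water, and a calibration factor of 5 turned the readings into OD. Growth is given as the fold change versus the median of plate DMSO controls. Fold changes above 1.5 were set to NA, and the values are means of 2 biological replicates.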

[2] = system: Escherichia coli IAI1; test: as above
Method in brief: as §1

[3] = system: Klebsiella aerogenes DSM 30053; test: as above
Method in brief: as §1

[4] = system: Ruminococcus gnavus DSM 108212; test: as above
Method in brief: as §1

[5] = system: Klebsiella aerogenes DSM 30053; test: fold change of Histamine concentration vs plate DMSO controls (fold change (ratio)); higher = more amine produced, active = hit call of the paper (significant change in both replicates, either direction)
Method in brief: (§2)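 Using LC–triple-quadrupole MS with dynamic MRM, amines were quantified against external calibration curves and corrected for drift within each batch. Samples were whole anaerobic mGAM cultures of four gut strains, grown 27 h at 37 °C from OD 0.1 before 1:1 dilution, extracted with cold acetonitrile/methanol containing 0.1% formic acid and centrifuged. Compounds were present at 20 µM final (sweeteners at 50 µM final). The numbers are fold changes versus plate DMSO controls, each the mean of 2 biological replicates.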

[6] = system: Clostridium sporogenes DSM 1664; test: fold change of Tryptamine concentration vs plate DMSO controls (fold change (ratio)); higher = more amine produced, active = hit call of the paper (significant change in both replicates, either direction)
Method in brief: as §2

[7] = system: Ruminococcus gnavus DSM 108212; test: as above
Method in brief: as §2

[8] = system: Escherichia coli IAI1; test: fold change of Putrescine concentration vs plate DMSO controls (fold change (ratio)); higher = more amine produced, active = hit call of the paper (significant change in both replicates, either direction)
Method in brief: as §2

[9] = system: Klebsiella aerogenes DSM 30053; test: as above
Method in brief: as §2

[10] = system: Escherichia coli IAI1; test: fold change of Cadaverine concentration vs plate DMSO controls (fold change (ratio)); higher = more amine produced, active = hit call of the paper (significant change in both replicates, either direction)
Method in brief: as §2

[11] = system: Klebsiella aerogenes DSM 30053; test: as above
Method in brief: as §2

[12] = system: Ruminococcus gnavus DSM 108212; test: fold change of 2-Phenylethylamine concentration vs plate DMSO controls (fold change (ratio)); higher = more amine produced, active = hit call of the paper (significant change in both replicates, either direction)
Method in brief: as §2

Structure (SMILES): c1ccc([C@H]2CN3CCSC3=N2)cc1 [Levamisole hydrochloride] (20 µM)
- growth [1]: 1
- growth [2]: 0.988
- growth [3]: 0.966
- growth [4]: 1
- fold change of Histamine concentration [5]: 1.07 (inactive)
- fold change of Tryptamine concentration [6]: 0.986 (inactive)
- fold change of Tryptamine concentration [7]: 0.908 (inactive)
- fold change of Putrescine concentration [8]: 0.967 (inactive)
- fold change of Putrescine concentration [9]: 1.02 (inactive)
- fold change of Cadaverine concentration [10]: 1.01 (inactive)
- fold change of Cadaverine concentration [11]: 0.994 (inactive)
- fold change of 2-Phenylethylamine concentration [12]: 0.961 (inactive)

Structure (SMILES): O=C(Nc1ccccc1)OCC(CN1CCCCC1)OC(=O)Nc1ccccc1 (centres undefined) [Diperodon hydrochloride] (20 µM)
- growth [1]: 1.11
- growth [2]: 0.998
- growth [3]: 0.962
- growth [4]: 0.942
- fold change of Histamine concentration [5]: 1.05 (inactive)
- fold change of Tryptamine concentration [6]: 0.94 (inactive)
- fold change of Tryptamine concentration [7]: 0.952 (inactive)
- fold change of Putrescine concentration [8]: 0.975 (inactive)
- fold change of Putrescine concentration [9]: 1.03 (inactive)
- fold change of Cadaverine concentration [10]: 1.03 (inactive)
- fold change of Cadaverine concentration [11]: 0.976 (inactive)
- fold change of 2-Phenylethylamine concentration [12]: 0.923 (inactive)

Structure (SMILES): CN(C)CCOC1=Cc2ccccc2Sc2ccc(Cl)cc21 [Zotepine] (20 µM)
- growth [1]: 1.11
- growth [2]: 1.07
- growth [3]: 1.05
- growth [4]: 1.34
- fold change of Histamine concentration [5]: 1 (inactive)
- fold change of Tryptamine concentration [6]: 1.01 (inactive)
- fold change of Tryptamine concentration [7]: 0.902 (inactive)
- fold change of Putrescine concentration [8]: 1.08 (inactive)
- fold change of Putrescine concentration [9]: 0.99 (inactive)
- fold change of Cadaverine concentration [10]: 1.05 (inactive)
- fold change of Cadaverine concentration [11]: 0.993 (inactive)
- fold change of 2-Phenylethylamine concentration [12]: 0.924 (inactive)

Structure (SMILES): CCC(C)(CN(C)C)OC(=O)c1ccccc1 (centres undefined) [Amyleine hydrochloride] (20 µM)
- growth [1]: 0.952
- growth [2]: 1.01
- growth [3]: 0.983
- growth [4]: 0.997
- fold change of Histamine concentration [5]: 1.02 (inactive)
- fold change of Tryptamine concentration [6]: 0.974 (inactive)
- fold change of Tryptamine concentration [7]: 0.945 (inactive)
- fold change of Putrescine concentration [8]: 1.04 (inactive)
- fold change of Putrescine concentration [9]: 1.02 (inactive)
- fold change of Cadaverine concentration [10]: 1.01 (inactive)
- fold change of Cadaverine concentration [11]: 0.983 (inactive)
- fold change of 2-Phenylethylamine concentration [12]: 0.874 (inactive)

Structure (SMILES): CC[C@@H](CO)NCCN[C@@H](CC)CO [Ethambutol dihydrochloride] (20 µM)
- growth [1]: 0.97
- growth [2]: 1.02
- growth [3]: 1.01
- growth [4]: 0.965
- fold change of Histamine concentration [5]: 0.958 (inactive)
- fold change of Tryptamine concentration [6]: 0.996 (inactive)
- fold change of Tryptamine concentration [7]: 1.04 (inactive)
- fold change of Putrescine concentration [8]: 1.05 (inactive)
- fold change of Putrescine concentration [9]: 0.987 (inactive)
- fold change of Cadaverine concentration [10]: 0.954 (inactive)
- fold change of Cadaverine concentration [11]: 1.01 (inactive)
- fold change of 2-Phenylethylamine concentration [12]: 1.09 (inactive)

Structure (SMILES): CC(=O)N(CC(O)CO)c1c(I)c(C(=O)NCC(O)CO)c(I)c(C(=O)NCC(O)CO)c1I (centres undefined) [Iohexol] (20 µM)
- growth [1]: 1
- growth [2]: 1.02
- growth [3]: 1.04
- growth [4]: 0.911
- fold change of Histamine concentration [5]: 0.958 (inactive)
- fold change of Tryptamine concentration [6]: 0.975 (inactive)
- fold change of Tryptamine concentration [7]: 1.01 (inactive)
- fold change of Putrescine concentration [8]: 1.02 (inactive)
- fold change of Putrescine concentration [9]: 0.997 (inactive)
- fold change of Cadaverine concentration [10]: 0.992 (inactive)
- fold change of Cadaverine concentration [11]: 1 (inactive)
- fold change of 2-Phenylethylamine concentration [12]: 1.01 (inactive)

Structure (SMILES): CC=CC1=C(C(=O)O)N2C(=O)[C@@H](NC(=O)[C@H](N)c3ccc(O)cc3)[C@H]2SC1 [Cefprozil] (20 µM)
- growth [1]: 0.404
- growth [2]: 1.01
- growth [3]: 0.983
- growth [4]: 0.5
- fold change of Histamine concentration [5]: 1.06 (inactive)
- fold change of Tryptamine concentration [6]: 0.324 (active)
- fold change of Tryptamine concentration [7]: 0.637 (inactive)
- fold change of Putrescine concentration [8]: 0.914 (inactive)
- fold change of Putrescine concentration [9]: 1.02 (inactive)
- fold change of Cadaverine concentration [10]: 0.955 (inactive)
- fold change of Cadaverine concentration [11]: 1.02 (inactive)
- fold change of 2-Phenylethylamine concentration [12]: 0.843 (inactive)

Structure (SMILES): Cc1c(F)c(N2CCNC(C)C2)cc2c1c(=O)c(C(=O)O)cn2C1CC1 (centres undefined) [Grepafloxacin] (20 µM)
- growth [1]: 0.0227
- growth [2]: 0.0384
- growth [3]: 0.142
- growth [4]: 1.29
- fold change of Histamine concentration [5]: 0.0669 (active)
- fold change of Tryptamine concentration [6]: 0.0355 (active)
- fold change of Tryptamine concentration [7]: 0.697 (inactive)
- fold change of Putrescine concentration [8]: 0.738 (active)
- fold change of Putrescine concentration [9]: 0.628 (active)
- fold change of Cadaverine concentration [10]: 0.155 (active)
- fold change of Cadaverine concentration [11]: 0.936 (inactive)
- fold change of 2-Phenylethylamine concentration [12]: 0.731 (inactive)

Structure (SMILES): COC(=O)C1=C(C)NC(C)=C(C(=O)OCCN(C)Cc2ccccc2)C1c1cccc([N+](=O)[O-])c1 (centres undefined) [Nicardipine hydrochloride] (20 µM)
- growth [1]: 1.11
- growth [2]: 0.934
- growth [3]: 1.01
- growth [4]: 1.18
- fold change of Histamine concentration [5]: 0.982 (inactive)
- fold change of Tryptamine concentration [6]: 0.981 (inactive)
- fold change of Tryptamine concentration [7]: 0.915 (inactive)
- fold change of Putrescine concentration [8]: 1.04 (inactive)
- fold change of Putrescine concentration [9]: 0.999 (inactive)
- fold change of Cadaverine concentration [10]: 0.995 (inactive)
- fold change of Cadaverine concentration [11]: 0.99 (inactive)
- fold change of 2-Phenylethylamine concentration [12]: 0.858 (inactive)

Structure (SMILES): C=CC1=C(C(=O)O)N2C(=O)[C@@H](NC(=O)/C(=N\O)c3csc(N)n3)[C@H]2SC1 [Cefdinir] (20 µM)
- growth [1]: 0
- growth [2]: 0
- growth [3]: 0.757
- growth [4]: 0
- fold change of Histamine concentration [5]: 1.22 (inactive)
- fold change of Tryptamine concentration [6]: 0.0307 (active)
- fold change of Tryptamine concentration [7]: 0.04 (active)
- fold change of Putrescine concentration [8]: 0.208 (active)
- fold change of Putrescine concentration [9]: 0.979 (inactive)
- fold change of Cadaverine concentration [10]: 0.77 (inactive)
- fold change of Cadaverine concentration [11]: 1.03 (inactive)
- fold change of 2-Phenylethylamine concentration [12]: 0.0439 (active)

Structure (SMILES): CN1C(C(=O)Nc2ccccn2)=C(O)c2ccccc2S1(=O)=O [Piroxicam] (20 µM)
- growth [1]: 1.07
- growth [2]: 1.03
- growth [3]: 1.02
- growth [4]: 1.05
- fold change of Histamine concentration [5]: 0.953 (inactive)
- fold change of Tryptamine concentration [6]: 1.09 (inactive)
- fold change of Tryptamine concentration [7]: 0.99 (inactive)
- fold change of Putrescine concentration [8]: 1.03 (inactive)
- fold change of Putrescine concentration [9]: 0.99 (inactive)
- fold change of Cadaverine concentration [10]: 1.02 (inactive)
- fold change of Cadaverine concentration [11]: 1.04 (inactive)
- fold change of 2-Phenylethylamine concentration [12]: 0.999 (inactive)

Structure (SMILES): Cc1ccc(-c2cc(C(F)(F)F)nn2-c2ccc(S(N)(=O)=O)cc2)cc1 [Celecoxib] (20 µM)
- growth [1]: 0.912
- growth [2]: 1.03
- growth [3]: 1
- growth [4]: 1.11
- fold change of Histamine concentration [5]: 1.09 (inactive)
- fold change of Tryptamine concentration [6]: 0.967 (inactive)
- fold change of Tryptamine concentration [7]: 0.927 (inactive)
- fold change of Putrescine concentration [8]: 1.03 (inactive)
- fold change of Putrescine concentration [9]: 0.991 (inactive)
- fold change of Cadaverine concentration [10]: 1.06 (inactive)
- fold change of Cadaverine concentration [11]: 0.99 (inactive)
- fold change of 2-Phenylethylamine concentration [12]: 0.87 (inactive)
